Some test systems named below: NCI-H23 lung; NCI-H226 lung; NCI-H322M lung; HOP-62 NSCLC; NCI-H460 lung; HOP-92 NSCLC; NCI-H522 lung; A549/ATCC NSCLC; 786-0 renal; COLO 205 colon; DU-145 prostate; K-562 leukemia; MALME-3M melanoma; MDA-MB-231 breast; RXF 393 renal; SF-268 CNS; SF-295 CNS; SF-539 CNS; UACC-257 melanoma; M14 melanoma.
Assay in all cases: NCI-60 one-dose screen, 48 h (100 = growth as untreated, 0 = no growth, -100 = all killed)
What all share (conditions): 10 µM unless noted

This is part of a sample that, as a whole, favours compounds with a hit. Of some 83,000 tested, about 20% had one in any assay.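 For each line, cells grew in 96-well plates with the test compound present at a single concentration for 48 hours.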 A number with no mark means an inactive call. Activity calls are given as the source filed them. The calls were made as follows: active = growth percent below 10; inactive = the rest.

With `COC(=O)c1cccc(NC2=CC(=O)C(C)=C(C)C2=O)c1`, the growth with NCI-H23 lung was 63.9%; in the experiment on NCI-H226 lung it was 95%; with NCI-H322M lung, 104%; with HOP-62 NSCLC it was 97.4%; with NCI-H460 lung it was 104%; in the experiment on HOP-92 NSCLC it was 123%. Moreover, the growth was 93.6% in the experiment on NCI-H522 lung; 109% in the experiment with A549/ATCC NSCLC; 101% in the experiment with 786-0 renal; 114% with COLO 205 colon; 108% in the experiment with DU-145 prostate; 69.3% with K-562 leukemia. Also, the growth is 97.9% with MALME-3M melanoma; 76.4% with MDA-MB-231 breast; 94.2% in the experiment with RXF 393 renal; 97.3% with SF-268 CNS; 115% in the experiment with SF-295 CNS; 97.2% in the experiment with SF-539 CNS. Also, the growth in the experiment with UACC-257 melanoma was 86.9%; in the experiment with M14 melanoma, 108%.

As to `O=c1[nH][nH]c(-c2ccc(F)cc2)c1-c1nc2ccccc2s1`, the growth in the experiment on NCI-H23 lung was 89.9%; in the experiment on NCI-H226 lung, 82.3%; with NCI-H322M lung, 88.7%; in the experiment on HOP-62 NSCLC, 89.4%; with NCI-H460 lung, 92.2%; in the experiment on HOP-92 NSCLC, 77.1%. Also, the growth in the experiment on NCI-H522 lung was 92.9%; with A549/ATCC NSCLC, 111%; in the experiment on 786-0 renal, 107%; with COLO 205 colon it was 113%; with DU-145 prostate, 104%; with K-562 leukemia it was 98.1%. In addition, the growth is 84% in the experiment on MALME-3M melanoma; 85% with MDA-MB-231 breast; 99.7% with RXF 393 renal; 98.1% in the experiment on SF-268 CNS; 103% in the experiment with SF-295 CNS; 94.8% in the experiment on SF-539 CNS. Moreover, the figures for the growth in the experiment with UACC-257 melanoma and in the experiment with M14 melanoma were 107% and 89.1%, respectively.

As for `COc1ccc(C2CC(c3cccc(OCCCCOc4cccc(C5=NN(C(C)=O)C(c6ccc(OC)cc6)C5)c4)c3)=NN2C(C)=O)cc1` (stereo not given), the growth in the experiment with NCI-H23 lung was 57%; with NCI-H226 lung, 62.3%; in the experiment on NCI-H322M lung, 91%; with HOP-62 NSCLC, 71.3%; in the experiment with NCI-H460 lung it was 66.6%; in the experiment with HOP-92 NSCLC it was 68.7%. Also, the growth in the experiment on NCI-H522 lung is 53.2%; with A549/ATCC NSCLC, 68.2%; in the experiment on 786-0 renal, 86.3%; in the experiment on COLO 205 colon, 82.8%; in the experiment on DU-145 prostate it was 81.6%; in the experiment with K-562 leukemia it was 37%. Also, the growth was 105% in the experiment on MALME-3M melanoma; 77.3% with MDA-MB-231 breast; 95.2% in the experiment with RXF 393 renal; 74.8% in the experiment with SF-268 CNS; 44.3% in the experiment on SF-295 CNS; 81.5% with SF-539 CNS. The values for the growth in the experiment with UACC-257 melanoma and with M14 melanoma were 46.8% and 85.3%, respectively.

Take `COc1ccc(C(=NNS(=O)(=O)c2ccc(C)cc2)c2ccccc2)cc1OC`: the growth in the experiment on NCI-H23 lung is 99.5%; in the experiment with NCI-H226 lung it was 99.5%; in the experiment with NCI-H322M lung, 92.9%; with HOP-62 NSCLC, 102%; with NCI-H460 lung, 105%; with HOP-92 NSCLC, 90.4%. The growth in the experiment with NCI-H522 lung is 92.4%; with A549/ATCC NSCLC, 96.1%; in the experiment with 786-0 renal, 99.1%; in the experiment with COLO 205 colon it was 111%; with DU-145 prostate it was 103%; in the experiment on K-562 leukemia, 94.3%. In addition, the growth in the experiment on MALME-3M melanoma was 87.7%; in the experiment with MDA-MB-231 breast, 91.2%; with RXF 393 renal, 105%; with SF-268 CNS it was 95.5%; with SF-295 CNS, 87.7%; in the experiment on SF-539 CNS it was 105%. The values for the growth in the experiment with UACC-257 melanoma and in the experiment with M14 melanoma were 96.5% and 102%, respectively.

On to `NC1CC2(CCN(c3cnc(C(=O)Nc4cc(F)cc5cccnc45)cn3)CC2)C1`, for which the growth was 88.6% in the experiment on NCI-H23 lung; 93.2% with NCI-H226 lung; 87.4% in the experiment with NCI-H322M lung; 96% in the experiment with HOP-62 NSCLC; 83.8% in the experiment with NCI-H460 lung; 79.7% in the experiment with HOP-92 NSCLC. The growth in the experiment with NCI-H522 lung is 93.3%; in the experiment on A549/ATCC NSCLC, 63.2%; with 786-0 renal, 71.8%; in the experiment with COLO 205 colon, 49.9%; in the experiment on DU-145 prostate, 81.3%; with K-562 leukemia, -13.3% (active). Further, the growth is 96.2% in the experiment with MALME-3M melanoma; 80.1% with MDA-MB-231 breast; 73.5% with RXF 393 renal; 83.1% with SF-268 CNS; 58% in the experiment with SF-295 CNS; 75.7% in the experiment with SF-539 CNS. For the same molecule, the results for the growth in the experiment on UACC-257 melanoma and with M14 melanoma were 103% and 78.9%, respectively.

Regarding `CCN(CC)c1ccc(/C=N/NC(=O)c2ccc(NS(C)(=O)=O)cc2)cc1`, the growth in the experiment with NCI-H23 lung is 36.5%; in the experiment with NCI-H226 lung it was 51.8%; in the experiment with NCI-H322M lung, 27.3%; in the experiment with HOP-62 NSCLC, 17.4%; in the experiment on NCI-H460 lung it was 8.88% (active); with HOP-92 NSCLC it was 80%. In addition, the growth in the experiment with NCI-H522 lung was 21.8%; with A549/ATCC NSCLC, 29.9%; in the experiment on 786-0 renal, 13.5%; with COLO 205 colon, 13.9%; with DU-145 prostate it was 37.9%; with K-562 leukemia, 14.8%. The growth is 15.5% in the experiment on MALME-3M melanoma; 43.2% with MDA-MB-231 breast; 12.3% with RXF 393 renal; 32% in the experiment with SF-268 CNS; 11.4% in the experiment with SF-295 CNS; 18.6% in the experiment with SF-539 CNS. Moreover, the growth with UACC-257 melanoma was -4.47% (active); in the experiment with M14 melanoma it was 0.0523% (active).

As for `CCOC(=O)c1ccccc1NC1=C(Cl)C(=O)c2nc(C)ccc2C1=O`, the growth with NCI-H23 lung was 81.5%; in the experiment on NCI-H226 lung, 100%; in the experiment on NCI-H322M lung it was 101%; in the experiment on HOP-62 NSCLC it was 102%; in the experiment on NCI-H460 lung it was 99.8%; with HOP-92 NSCLC it was 118%. The growth in the experiment with NCI-H522 lung is 102%; in the experiment on A549/ATCC NSCLC it was 107%; with 786-0 renal, 104%; with COLO 205 colon it was 120%; in the experiment on DU-145 prostate, 112%; in the experiment with K-562 leukemia, 89.6%. Also, the growth with MALME-3M melanoma is 107%; in the experiment on MDA-MB-231 breast, 90.3%; with RXF 393 renal, 102%; in the experiment with SF-268 CNS it was 99.2%; in the experiment on SF-295 CNS, 110%; in the experiment on SF-539 CNS, 96.1%. Besides, the growth is 99.2% in the experiment with UACC-257 melanoma and 109% with M14 melanoma.

As to `COC(=O)CCCNCCCn1ccc2cc(NCc3cccc(-c4ccccc4)c3C)ccc21`, the growth was 61.9% with NCI-H23 lung; 69.7% with NCI-H226 lung; 97.6% in the experiment on NCI-H322M lung; 81.9% in the experiment with HOP-62 NSCLC; 81.8% in the experiment with NCI-H460 lung; 22.3% in the experiment with HOP-92 NSCLC. In addition, the growth with NCI-H522 lung is 91.7%; with A549/ATCC NSCLC, 84.9%; in the experiment with 786-0 renal it was 74.2%; with COLO 205 colon, 64.4%; in the experiment on DU-145 prostate, 86.2%; with K-562 leukemia, -1.36% (active). Further, the growth is 75.2% in the experiment with MALME-3M melanoma; 68.3% in the experiment with MDA-MB-231 breast; 71.9% in the experiment with RXF 393 renal; 82.9% in the experiment on SF-268 CNS; 64.5% in the experiment with SF-295 CNS; 77.8% in the experiment on SF-539 CNS. Besides, the values for the growth in the experiment on UACC-257 melanoma and in the experiment on M14 melanoma were 81.6% and 68.1%, respectively.

These data come from PubChem BioAssay (NCI).
